# Source: PMC4336329 (PLoS ONE, 2015)
# Among all 310,000 compounds or so, about 14,000 (4.5%) showed an effect of 50% or more. The effect is printed as a negative number. The entries come from a sample that favours strong results as a whole.
# Target: human ether-à-go-go-related gene (hERG) potassium channel (human, UniProt Q12809)
# Assay: primary screen, population patch clamp on CHO cells stably expressing hERG; higher = less effect of the substance
# 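Also: peak tail current of the secondary pulse compared with the same well before compound.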
# Chain of human ether-à-go-go-related gene (hERG) potassium channel (Q12809 whole entry, looked up): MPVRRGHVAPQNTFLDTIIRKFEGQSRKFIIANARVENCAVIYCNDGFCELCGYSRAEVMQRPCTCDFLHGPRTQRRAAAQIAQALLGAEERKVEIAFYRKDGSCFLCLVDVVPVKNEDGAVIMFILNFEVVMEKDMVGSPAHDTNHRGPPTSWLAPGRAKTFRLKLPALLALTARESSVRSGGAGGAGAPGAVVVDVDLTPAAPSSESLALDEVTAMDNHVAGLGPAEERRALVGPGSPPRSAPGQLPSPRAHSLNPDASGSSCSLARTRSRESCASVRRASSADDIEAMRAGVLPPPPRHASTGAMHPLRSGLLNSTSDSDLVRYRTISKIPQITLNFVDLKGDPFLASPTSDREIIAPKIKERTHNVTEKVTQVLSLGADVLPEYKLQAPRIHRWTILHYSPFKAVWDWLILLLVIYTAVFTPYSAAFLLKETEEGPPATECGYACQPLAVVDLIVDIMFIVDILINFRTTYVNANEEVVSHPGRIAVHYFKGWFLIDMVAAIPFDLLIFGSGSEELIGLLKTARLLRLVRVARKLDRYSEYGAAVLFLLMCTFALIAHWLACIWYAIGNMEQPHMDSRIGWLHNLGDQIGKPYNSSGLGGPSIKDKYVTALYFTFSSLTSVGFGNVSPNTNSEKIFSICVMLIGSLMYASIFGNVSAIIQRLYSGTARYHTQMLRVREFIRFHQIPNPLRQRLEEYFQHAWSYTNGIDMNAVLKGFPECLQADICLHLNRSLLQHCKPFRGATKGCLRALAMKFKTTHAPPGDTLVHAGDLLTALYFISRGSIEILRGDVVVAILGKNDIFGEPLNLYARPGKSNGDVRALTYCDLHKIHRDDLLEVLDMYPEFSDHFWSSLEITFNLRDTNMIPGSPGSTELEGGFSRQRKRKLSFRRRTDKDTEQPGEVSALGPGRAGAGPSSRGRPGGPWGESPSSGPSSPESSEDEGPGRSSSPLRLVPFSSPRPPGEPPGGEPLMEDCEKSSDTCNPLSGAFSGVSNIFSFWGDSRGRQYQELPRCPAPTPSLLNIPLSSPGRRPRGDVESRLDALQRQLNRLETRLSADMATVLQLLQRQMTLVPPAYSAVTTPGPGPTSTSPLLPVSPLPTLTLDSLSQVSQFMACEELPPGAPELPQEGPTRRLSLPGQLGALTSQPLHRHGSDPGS
row,Compound,"hERG current change (%, negative = inhibition) at 10uM [%]"
1,CNCC[C@H](Oc1cccc2ccccc12)c1cccs1,-37.8
2,CSc1ccccc1OCc1cc(C(=O)N2CCN(C)C(c3ccccc3)C2)no1 (stereo not shown),-5.98
3,COc1cc(CNS(=O)(=O)CCl)cc(OC)c1OC,12.7
4,CCOC(=O)c1cn(Cc2ccc(C)cc2)c2cc(F)ccc2c1=O,-10.9
5,O=C(Nc1ccc(Oc2ccccc2)cc1)C1CCN(c2ncccn2)CC1,0.064
6,CN(C)C(=O)c1ccccc1Sc1cc(Cl)ccc1Cl,-14.5
7,COc1ccc(C(CC(=O)N2CCN(c3ccccc3)CC2)c2c(OC)cc(OC)c3ccc(=O)oc23)cc1 (stereo not shown),1.88
8,CSc1nnc(NC(=O)c2cccc(S(=O)(=O)N3CCOCC3)c2)s1,-5
9,O=c1[nH]nc(CNc2ccc(C(F)(F)F)cc2)c2ccccc12,1.92
10,CCC(Oc1ccccc1)C(=O)N1CCC(C(N)=O)CC1 (stereo not shown),15.8
11,Cc1cccc(C)c1OCC(=O)Nc1ccc(N2CCOCC2)cc1,-4.13
12,O=C(COC(=O)/C=C/c1cccc(C(F)(F)F)c1)NCCN1C(=O)CSC1=O,-28.1
13,Cn1c(=O)n(C)c2cc([N+](=O)[O-])c(N3CCN(C(=O)c4ccc(Cl)cc4)CC3)cc21,-65.9
14,N#CCCn1cc(C(=O)Nc2ccc(F)cc2)c(-c2ccccc2)n1,-15.2
15,Cc1cccc(N2CCc3c2nc2ccccc2c3N)c1.Cl,-61.9
16,OCCC1CN(Cc2cc(F)ccc2-n2cccn2)CCN1Cc1ccc(F)cc1 (stereo not shown),-62.5
17,CCN1CCN(CCOc2cccc(Cl)c2Cl)CC1.O=C(O)C(=O)O,-3.27
18,CCCc1cc(NCCCN(C)C)n2c(nc3ccccc32)c1C#N,0.382
19,CCC(=O)N(CC)c1nc(-c2cc(OC)ccc2OC)cs1,15
20,O=C(NCCCNc1ccc([N+](=O)[O-])cc1Cl)c1ccccc1F,-4.03

row,Compound,"hERG current change (%, negative = inhibition) at 10uM [%]"
1,Cc1cccc(NS(=O)(=O)c2ccc(OCC(=O)N3CCCC3)cc2)c1,-19.1
2,COc1ccc(/C=N/NC(=O)c2cc(C)n(-c3ccccc3)c2C)cc1OC,-53.2
3,COCCNC(=S)Nc1cc(OC)c(NC(=O)c2ccco2)cc1OC,-3.62
4,O=[N+]([O-])c1ccc(CSc2nnc(SCc3ccc(Cl)cc3)s2)cc1,16.8
5,CCOC(=O)c1c(CS(=O)(=O)c2ccccc2)n(C)c2cc(Br)c(O)cc12,5.4
6,COc1ccc(S(=O)(=O)NCc2cccs2)cc1,2.67
7,O=C(CCc1ccccc1)OCCOC(=O)CCc1ccccc1,22.1
8,CCN(CC(=O)Nc1c(F)cccc1F)C(=O)CCc1nc2ccccc2c(=O)[nH]1,8.25
9,Cc1ccc(NC(=O)CSc2nnc(-c3ccoc3C)n2CCCN(C)C)cc1Cl,-69.3
10,Cl.O.O=c1c2ccccc2nc2n1CC/C2=C/N1CCN(c2cccc(C(F)(F)F)c2)CC1,-28
11,COc1ccc(OC)c(N/C(=N/c2nc(C)cc(C)n2)NC(C)=O)c1,14.5
12,Cc1ccc(S(=O)(=O)N/N=C/c2cn(C)nc2C)cc1,-2.68
13,O=C(c1ccc(-c2ccccc2)cc1)C1CCCN(C(=O)c2ccncc2)C1 (stereo not shown),-13.4
14,CC(C)CCNC(=O)c1ccc(NC(=O)C2=CSCCO2)cc1,4.36
15,Cc1noc(C)c1S(=O)(=O)N1CCCC(C(=O)Nc2ccc(Cl)cn2)C1 (stereo not shown),-26
16,COC(=O)C(Cc1ccccc1)NC(=O)c1cc(=O)[nH]c2ccccc12 (stereo not shown),17.6
17,CC1CCCCN1CCNC(=O)c1cc2c(-c3ccccc3F)nn(C)c2s1 (stereo not shown),-56.1
18,CC1CCN(S(=O)(=O)c2ccc([N+](=O)[O-])cc2)CC1,-3.23
19,CCOC(=O)c1[nH]c2ccc(OCC)cc2c1NC(=O)CN1CCC2(CC1)OCCO2,-25.7
20,Cc1ccc(NC(=O)CCS(=O)(=O)c2cc3c(cc2Cl)NC(=O)CO3)cc1,-17.4

row,Compound,"hERG current change (%, negative = inhibition) at 10uM [%]"
1,CCn1c(CNC(=O)c2cccs2)nnc1SCC(=O)Nc1ccc(Cl)cc1,-57.5
2,COc1ccc(-c2nn(CCC#N)cc2C(=O)NCc2ccccc2)cc1[N+](=O)[O-],-59.7
3,CN1CCN(C(=O)/C(=C\c2ccccc2)c2ccccc2)CC1,-59.9
4,[Cl-].c1ccc(COc2ccc(-c3sc(Nc4ccccc4)n[n+]3-c3ccccc3)cc2)cc1,-43.9
5,COc1ccccc1NC(=O)C(C)NS(=O)(=O)c1ccc(Cl)cc1 (stereo not shown),-0.716
6,COC(=O)C1=C(C)N(Cc2ccccc2)C(=NCc2cc(OC)c(OC)c(OC)c2)N[C@H]1c1ccccc1,-27.8
7,Cc1ccc(C(C)NC(=O)c2cccnc2)cc1 (stereo not shown),11.2
8,O=C(c1cc(COc2ccc(F)cc2Cl)on1)N1CCCC(c2ccccc2)C1 (stereo not shown),-5.56
9,N=c1c(C(=O)NC2CCCCC2)cc2c(=O)n3ccccc3nc2n1Cc1ccccc1,-69.8
10,O=C(N/N=C/c1cc(Br)c(O)c(Br)c1O)c1ccc2c(c1)OCCO2,-26.9
11,COc1ccc(C(=O)c2nc3ccccc3n2C(C)C)cc1OC,-16.5
12,O=C(NCCCn1ccnc1)/C(=C\c1ccco1)NC(=O)c1ccco1,-35.3
13,Cc1ccc(C)c(NC(=S)NNC(=O)c2csc3c2CCC(C)C3)c1 (stereo not shown),3.17
14,COc1ccc(C(=O)NN/C(C)=C/C(=O)c2ccccc2)cc1,4.41
15,O=C(COc1ccc(Cl)cc1)Nc1cccc(S(=O)(=O)NC2=NCCCCC2)c1,-42.1
16,COc1ccc(NC(=O)C2CCCN(c3cc(C)nc4ncnn34)C2)cc1 (stereo not shown),-12.5
17,N#CC(c1ccc(Cl)nn1)c1c(F)cccc1Cl (stereo not shown),9.59
18,CC(C)(C)c1cc(CN2CCN(CCO)CC2)cc(C(C)(C)C)c1O,-19
